Experimental data taken from PubChem BioAssay (NCI).
The panel holds about 83,000 compounds, 20% with a hit somewhere; the sample as a whole holds those more often.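 Each cell line was grown in a 96-well plate and treated with one concentration of compound for 48 hours. Values below 10 were considered active.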 Activity calls are given as the source filed them.

Test system: TK-10 renal
Assay: NCI-60 one-dose screen, 48 h (100 = growth as untreated, 0 = no growth, -100 = all killed)
Conditions: 10 µM unless noted

| Compound | growth |
| --- | --- |
| COc1cc2c(c(OC)c1OC)C(=O)CC(c1cccc(NC(=O)c3cc(NC(=O)[C@H](C)N)ccc3Cl)c1)O2 (stereo partly specified) | 101% (inactive) |
| C#CCOc1cc(N(CC)CC)ccc1C(C(=O)NC(C)(C)C)N(C(=O)C1CCc2cc(F)ccc2O1)c1cc(C)cc(C)c1 (stereo unspecified) | 50.3% (inactive) |
| Cc1ccc(C2=NN(c3nc(-c4cc5ccccc5oc4=O)cs3)C(c3ccc(C)cc3)C2)cc1 (stereo unspecified) | 163% (inactive) |
| Cn1cc(-c2nc(N)nnc2-c2c[nH]c3ccc(F)cc23)c2cc(Br)cnc21 | 26.2% (inactive) |

Test system: ACHN renal
Assay: as above
Conditions: 10 µM unless noted

| Compound | growth |
| --- | --- |
| Brc1ccc(-c2n(Cc3ccc4ccccc4c3)c(-c3ccccc3)c(-c3ccccc3)[n+]2Cc2ccc3ccccc3c2)cc1 | -100% (active) |
| O=C1CCCc2cc(OCC(=O)N3CCCCC3)ccc2N1 | 107% (inactive) |
| COc1cc2c3c(n(CCCN4CCC[C@@H]4CO)c(=O)c2cc1OC)-c1cc2c(cc1C3=O)OCO2 | -100% (active) |
| CC(=O)c1c(N)c(C#N)cn1-c1ccc(Cl)cc1Cl | 102% (inactive) |
| Cc1ccc(C2CC(c3ccc(S(=O)(=O)NCCNc4nc(Nc5ccc(F)cc5)nc(N(C)C)n4)cc3)=Nc3c(N)nc(N)nc3N2)cc1 (stereo unspecified) | 61% (inactive) |
| Cc1ccc(C(=O)C(c2c[nH]c3ccccc23)c2c[nH]c3ccccc23)cc1 | 17.9% (inactive) |
| COc1cc(-c2nc3ccc(C)cc3[nH]2)ccc1OCc1nnc(-c2ccc(Br)cc2)o1 | 55.9% (inactive) |
| Nc1nnc(-c2c[nH]c3ccc(Br)cc23)c(-c2c[nH]c3ncc(Br)cc23)n1 | 29.6% (inactive) |
| Cc1ccc(-c2nc(C#N)c(S(=O)(=O)N3CCN(S(=O)(=O)c4ccc(Cl)cc4)CC3)o2)cc1 | 43.8% (inactive) |
| CCOC(=O)C1=C(N)N(c2ccccc2)C2=C(C(=O)CC(C)(C)C2)C1c1ccccc1Cl (stereo unspecified) | 69.2% (inactive) |
| Cc1ccc(C(=O)NN2C(=O)/C(=C/C=C/c3ccc([N+](=O)[O-])o3)SC2=S)cc1 | -100% (active) |
| CCCS(=O)(=O)N1CCCC(C(=O)Nc2nc3ccc(NC(=O)c4ccc(F)c(OC)c4F)cc3s2)C1 (stereo unspecified) | 46.7% (inactive) |
| O=C1CC(Sc2n[nH]c(-c3ccncc3)n2)C(=O)N1c1ccc(Br)cc1 (stereo unspecified) | 109% (inactive) |
| COc1ccc(NC(=O)Nc2ccc(OCc3ccc(F)cc3)cc2)cc1 | 42.2% (inactive) |
| COc1ccc(/C=C/c2nc3ccccc3n3c(-c4ccc(Cl)cc4)nnc23)cc1 | 93.5% (inactive) |
| CC1(C)CC[C@]2(C(=O)O)CC[C@]3(C)C(=CCC4[C@@]5(C)C[C@@H](O)[C@@H]6OC(c7ccccc7Br)OC[C@@]6(C)C5CC[C@]43C)C2C1 (stereo partly specified) | 9.85% (active) |
| CC(=O)OCC1OC(OC2C(COC(C)=O)OC(n3cc(COc4ccc5ccc(=O)oc5c4)nn3)C(OC(C)=O)C2OC(C)=O)C(OC(C)=O)C(OC(C)=O)C1OC(C)=O (stereo unspecified) | 102% (inactive) |
| COc1ccc(Cc2nn(CC(=O)N/N=C/c3ccc(F)cc3)c(=O)c3c(C)noc23)cc1 | -39.4% (active) |
| O=C(c1ccccc1)C(c1c[nH]c2ccccc12)c1c[nH]c2ccccc12 | 53.5% (inactive) |

| Compound | growth |
| --- | --- |
| N=C1N=C(SCc2nc3ccccc3[nH]2)NC(=O)/C1=C/c1ccc(Cl)cc1 | 99.6% (inactive) |
| Cn1cc(-c2cc3nc(-c4c[nH]c5ccc(Cl)cc45)cc(N)n3n2)c2ccccc21 | -100% (active) |
| CC1(C)CC[C@]2(C(=O)O)CC[C@]3(C)C(=CCC4[C@@]5(C)C[C@@H](O)[C@@H]6OC(c7ccco7)OC[C@@]6(C)C5CC[C@]43C)C2C1 (stereo partly specified) | 7.44% (active) |
| COc1ccc(C2CC(c3ccc(S(=O)(=O)NCCNc4nc(Nc5ccc(F)cc5)nc(N(C)C)n4)cc3)=Nc3c(N)nc(N)nc3N2)cc1 (stereo unspecified) | 92.7% (inactive) |
| O=C(Nc1ccccc1)N1CCN(c2cc(-c3cn(-c4ccccc4)nc3-c3cccc(O)c3)ccn2)CC1 | 81.7% (inactive) |
| CNS(=O)(=O)c1ccc(Nc2ccc(C(F)(F)F)cc2)c(-c2cn(C)cn2)c1 | 48.9% (inactive) |
| CCS(=O)(=O)N1CCCC(C(=O)Nc2nc3ccc(NC(=O)c4ccc(F)c(OC)c4F)cc3s2)C1 (stereo unspecified) | 63.5% (inactive) |
| COc1ccc(CCC2c3c(cc4c(c3OC)OCO4)CCN2C)cc1 (stereo unspecified) | -16.5% (active) |
| Nc1nc(-c2ccccc2)c(N=Nc2ccc([N+](=O)[O-])cc2Cl)s1 | 79.1% (inactive) |
| CN(C)c1nc(NCCNS(=O)(=O)c2ccc(C3=Nc4c(N)nc(N)nc4NC(c4ccccc4)C3)cc2)nc(Nc2ccc(F)cc2)n1 (stereo unspecified) | 76.3% (inactive) |
| N/C(=N\c1nc2ccccc2s1)NC(=O)Nc1ccc(Cl)cc1Cl | -87.4% (active) |
| CCCCn1c(O)c(N=Nc2nc(-c3cc4ccccc4oc3=O)cs2)c2cc(Br)ccc21 | 106% (inactive) |
| Cc1cccc(-c2nc(Nc3cccc(S(N)(=O)=O)c3)c3ccccc3n2)c1 | 38.1% (inactive) |
| Cn1cc(-c2cc(N)n3nc(-c4cn(C)c5ccccc45)cc3n2)c2cc(Br)ccc21 | -31.7% (active) |
| COc1cc2c(c(OC)c1OC)C(=O)CC(c1cccc(NC(=O)c3cc(NC(=O)[C@H](C)N)ccc3Cl)c1)O2 (stereo partly specified) | 50.4% (inactive) |
| C#CCOc1cc(N(CC)CC)ccc1C(C(=O)NC(C)(C)C)N(C(=O)C1CCc2cc(F)ccc2O1)c1cc(C)cc(C)c1 (stereo unspecified) | 22.7% (inactive) |
| Cc1ccc(C2=NN(c3nc(-c4cc5ccccc5oc4=O)cs3)C(c3ccc(C)cc3)C2)cc1 (stereo unspecified) | 102% (inactive) |
| Cn1cc(-c2nc(N)nnc2-c2c[nH]c3ccc(F)cc23)c2cc(Br)cnc21 | 12.2% (inactive) |
